# From PubChem
# D1 antag: antagonists of human D1 dopamine receptor; P21728; AID 504652; activity change, negative = inhibition, % at 10 µM; HEK293 TREx D1 cells, calcium flux, dopamine EC80; stronger effect = lower value; 3.2% of 360,000 active; in the data active = activity change below about -30%; note: % is set by controls: 0 for no effect and ±100 for the full control effect
#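 Kinetic fluorescence of a calcium dye serves as the read-out. D1-expressing Hek293 Trex cells, induced overnight at 30 C, are exposed to compound for 180 s before an EC80 dopamine addition, then read 180 s further.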
# D1 potentiator: enhances dopamine response at the human D1 receptor. P21728. HEK293 TREx D1 cells, calcium flux, dopamine EC20 potentiation. potentiation, % at 10 µM. 0.036% of 360,000 active. AID 504651; in the data active = potentiation above about 30%; note: 0% is about no effect
# DRD3 antagonist: blocks the human D3 dopamine receptor; P35462; max response, negative = inhibition, %; D3R cells, DiscoveRx beta-arrestin luminescence, antagonist mode; stronger effect = lower value; AID 652054; 2.5% of 360,000 active; in the data active = max response below about -50%; inconclusive = no clear call, values can overlap the other calls; note: % is set by controls: 0 for no effect and ±100 for the full control effect
# Target sequence (P35462 whole entry, looked up): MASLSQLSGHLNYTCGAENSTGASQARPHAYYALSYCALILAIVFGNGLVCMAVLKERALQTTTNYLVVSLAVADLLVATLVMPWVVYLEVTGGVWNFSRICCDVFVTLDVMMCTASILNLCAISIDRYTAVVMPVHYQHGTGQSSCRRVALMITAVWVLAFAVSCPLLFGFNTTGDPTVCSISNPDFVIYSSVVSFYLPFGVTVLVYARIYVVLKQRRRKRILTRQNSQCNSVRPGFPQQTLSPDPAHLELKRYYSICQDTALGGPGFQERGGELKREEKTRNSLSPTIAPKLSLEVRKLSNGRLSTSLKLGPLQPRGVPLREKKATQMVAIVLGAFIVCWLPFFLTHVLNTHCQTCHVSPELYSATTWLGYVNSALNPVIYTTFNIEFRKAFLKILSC
#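 Cells plated overnight at 1500 cells/well, then exposed to library compounds with dopamine controls for 90 minutes at 37 degrees C. DiscoveRx reagent added for 30–60 minutes at room temperature; luminescence read, quantitative HTS format.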
# D1 agonist: activates the human D1 dopamine receptor; 1% of 360,000 active; HEK293 T-REx D1 cells, calcium flux, agonist mode; activation, % at 2 µM; in the data active = activation above about 30%; note: 0% is about no effect
#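 Inducible HEK293 T-REx D1 cells, force-coupled to calcium signalling, were plated at 4000 cells/well with tetracycline and held overnight at 30 C. After no-wash calcium dye loading, compound-evoked calcium rise over 180 s flagged agonists.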
# DRD3 agonist: activates the human D3 dopamine receptor. D3R DiscoveRx beta-arrestin cells, luminescence, 90 min. P35462. 0.58% of 410,000 active. max activation, %; in the data active = max activation above about 30%; note: 0% is about no effect
#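 Agonist-mode cell screen: cells plated at 1500/well and incubated overnight at 37 °C, then exposed to library compounds for 90 min at 37 °C. Detection reagent was added for 30–60 min at room temperature, and luminescence was read.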
# Starred values were filed as active, the others as inactive; ? = inconclusive; / = no result given; ! = a repeat was not active. Hits are enriched below; roughly 6% of the tested compounds scored in any of these assays.
SMILES,D1 antag,D1 potentiator,DRD3 antagonist,D1 agonist,DRD3 agonist
COc1ccc(C#Cc2cccc(-c3nc(C(=O)N4CCN(C)CC4)cc4c3[C@H](CCO)N(S(=O)C(C)(C)C)C4)c2)cc1OC (some centres not stated),/,/,-10,/,-9
CC(C)(C)C(=O)Nc1nnc([C@H]2C[C@H](O)[C@@H](CO)O2)s1,/,/,16,/,7
COc1cccc(CNCC(O)COc2ccc(C(=O)c3ccccc3)cc2)c1 (configuration not stated),-6,-1,11,25,-9
COC(=O)c1cc(NC(=O)Nc2ccc3snnc3c2)cc(C(=O)OC)c1,-13,-4,/,7,0
Cc1nc2ccc(NS(=O)(=O)c3cccc([N+](=O)[O-])c3)cc2s1,/,/,20,/,36*
Cc1cccc(OCCCCCn2ccnc2)c1C,3,-6,0,46*,-3
O=C(CCCN1C(=O)/C(=C\c2cccs2)SC1=S)Nc1cc([N+](=O)[O-])ccc1O,-22,-2,-90*,17,-19
Cc1cccc(NC(=O)Nc2ccc(Oc3c(F)c(F)c(F)c(F)c3F)cc2)c1,-25,-4,-117*,13,-3
CCC(Sc1nncn2c1cc1oc(C)cc12)C(=O)Nc1ccc(F)cc1 (configuration not stated),-20,2,/,0,5
Cc1cccc(N2C(=O)CS/C2=N\NC(=O)c2ccc(Br)cc2)c1C,-1,-3,-79*,0,-3
CCc1nnc(NS(=O)(=O)c2ccc(NC(=S)NC(=O)c3ccc(Br)cc3)cc2)s1,-12,-5,-65*,2,-16
Cc1oc2cc(O)ccc2c(=O)c1Oc1ccc2ccccc2c1,-37*,-1,-24,5,0
COC(=O)CC(=O)CSc1nc2cc(C(=O)NCC(C)C)ccc2c(=O)n1CCc1ccccc1,-14,-5,/,2,7
CC(C)CNC(=S)N1CCC(c2nc(-c3ccc(F)cc3)no2)CC1,-34*,-8,8,19,-2
O=C(CC1N=C2c3ccccc3N=C(SCC(=O)Nc3cccc(Cl)c3)N2C1=O)NCc1cccs1 (configuration not stated),-12,-3,/,8,6
CCOc1cc(CNC(=O)CCCn2c(=O)c3cccn3c3cccnc32)cc(OCC)c1OCC,-33*!,-5,10,0,-1
COc1ccc(C(=O)Nc2ccc(S(=O)(=O)N3CCOCC3)cc2)cc1[N+](=O)[O-],4,-3,-12,11,1
CCN1CCN(c2nc(Nc3ccc(OC)cc3)nc(N)c2[N+](=O)[O-])CC1,5,10,-54*,1,-27
Cn1c(=O)c2c(-c3ccccc3Cl)n(Cc3ccc(Cl)cc3)cc2n(C)c1=O,-5,3,/,-1,4
COc1ccc(C2CC(=O)Oc3c(C(CCN4CCN(c5ccccc5)CC4)c4ccc(N(C)C)cc4)c(OC)cc(OC)c32)cc1 (configuration not stated),5,-2,-84*,0,-47
Clc1ccc(CN2CCN(c3ncccn3)CC2)cc1,38,-1,14,7,36*
CCCCc1c(C)nc2c(-c3ccc(OC)cc3)c(C)[nH]n2c1=O,2,-3,/,42*,-10
Cc1cc(Cl)cc(C)c1OCCOCCNCc1ccccc1,-5,-6,-80*,31*,-9
CCOc1ccc(OCCOCCN2CCOCC2)cc1,14,0,?,5,-2
COc1ccccc1C(=O)c1cn(CC(=O)Nc2ccccc2F)c2nc(C)ccc2c1=O,8,-3,/,1,1
SMILES,D1 antag,D1 potentiator,DRD3 antagonist,D1 agonist,DRD3 agonist
Cc1oc2cc(O)ccc2c(=O)c1Oc1ccc(F)cc1,7,-3,2,2,2
COc1ccc(C(=O)OCCCN(C)C)cc1OC,-3,1,-6,3,2
Cc1ccc(N2CCN(S(=O)(=O)c3ccc4c(c3)oc(=O)n4C)CC2C)cc1 (configuration not stated),-15,-3,3,1,-1
COCCNC(=O)C1(C)CCCN(Cc2noc(-c3ccccc3OC)n2)C1 (configuration not stated),/,/,47,/,6
O=C(O)c1ccc(S(=O)(=O)/N=C2\C=C(Nc3ccccc3F)C(=O)c3ccccc32)cc1,-2,-1,-107*,0,-28
C=CCC(Nc1ccccc1)C12C=CC(O1)C(C(=O)OC)=C2C(=O)OC (configuration not stated),3,-14,-78*,0,-7
Cc1c(CCO)c(=O)n(C)n1C(=O)c1ccc(F)cc1,12,-7,-19,5,-2
COc1ccc(-c2noc(N3CCC(C(=O)Nc4ccc(OC)cc4OC)CC3)n2)cc1,-31*,-14,0,9,6
COc1ccc(N=Cc2[nH]c3ccccc3c2O)cc1,-25,-3,5,3,5
Nc1cccc(P(=O)(c2ccccc2)c2ccccc2)c1,-5,-3,17,0,4
OCCC1CN(Cc2ccc3cc(Cl)ccc3n2)CCN1Cc1ccsc1 (configuration not stated),-1,3,?,1,-20
CC(Cc1ccccn1)NC(=O)c1ccc(OC2CCN(CCc3ccccc3)CC2)cc1 (configuration not stated),-14,-1,-66*,3,-10
N#CC(c1ccc(Cl)cc1)c1ncc(C(F)(F)F)cc1Cl (configuration not stated),-51*,-4,-22,25,-3
COc1ccc(N2C(=O)c3cccc4cccc(c34)C2=O)cc1,8,-4,-2,1,7
CC1(C)SC(=S)N(/N=C/c2ccc(O)cc2)C1N(O)C(=O)Nc1ccc([N+](=O)[O-])cc1 (configuration not stated),22,-4,-23,4,-22
CCNC(=O)C(=O)Nc1ccc(OC)c(Cl)c1,-14,-4,6,12,2
Cc1ccc(N2C(=O)C3C(C(=O)c4ccccc4)=NN(c4ccccc4)C3C2=O)cc1 (configuration not stated),-11,-6,5,117*,4
CC(CNCC1CCCO1)COc1ccccc1 (configuration not stated),-2,0,-79*,2,-18
C=C1[C@@H]2CC[C@@H](C2)C1(C)C,/,/,/,/,1
O=C(C1CCC1)N1CCc2cc(S(=O)(=O)NCCN3CCN(c4ccccc4F)CC3)ccc21,-39*,-10,-28,3,67*
Cc1ccc(OCC(=O)NNC(=S)NC(=O)C2CCCCC2)c(C)c1,-7,-2,-12,47*,-3
CCOc1ccc(S(=O)(=O)Nc2cccc(C(=O)NCC(c3ccccc3)N(C)C)c2)cc1 (configuration not stated),8,2,-68*,35*,-17
CCS(=O)(=O)N1CCc2cc(C(=O)NCCc3ccc(OC)c(OC)c3)ccc21,-8,-1,/,-1,-12
CC(C)CC(=O)Nc1nc2c(s1)CC(C(C)(C)C)CC2 (configuration not stated),1,-2,/,5,-24
O=C(NN=C(c1ccccc1)c1ccccc1)C(CCl)C1CCCCC1 (configuration not stated),/,-4,-51*,0,3
